Most compounds without a hit are left out; they make up all but 1.2% or so of the library.
GSH bead fluor – GSH bead compound fluorescence profile | GSH beads flow cytometry, compound fluorescence 488/530 nm; stronger effect = higher value | fluorescence (KMESF) at 10 µM | 190,000 tested, 0.25% active; in the data active means fluorescence above about 89;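 further: glutathione beads carrying GST-tagged Bcl family fusion proteins plus one bare bead set; values are compound well signal with DMSO vehicle wells as background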
RGS8-Gao – human RGS8-Galphao interaction regulation; 220,000 tested, 0.34% active; multiplexed bead flow cytometry, RGS8-Galphao binding; actives lie on both sides; P09471; response (percent of control binding), % at 10 µM; in the data active means response below about 60% or above about 140%; inactive means in between;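 further: Galphao activated as the GDP aluminium fluoride complex binding bead-coupled RGS8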
Target sequence (P09471 whole entry, looked up): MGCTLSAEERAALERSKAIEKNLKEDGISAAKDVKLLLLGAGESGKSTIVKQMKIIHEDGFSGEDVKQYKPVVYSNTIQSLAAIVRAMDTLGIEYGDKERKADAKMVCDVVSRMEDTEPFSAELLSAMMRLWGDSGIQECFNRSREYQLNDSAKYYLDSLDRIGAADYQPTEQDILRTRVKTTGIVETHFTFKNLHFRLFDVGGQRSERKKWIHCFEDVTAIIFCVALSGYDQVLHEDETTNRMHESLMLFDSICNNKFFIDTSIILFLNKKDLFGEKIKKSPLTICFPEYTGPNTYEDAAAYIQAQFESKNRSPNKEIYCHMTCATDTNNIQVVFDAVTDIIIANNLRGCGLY
Avidin bead fluor – compound fluoresces at 488/530 nm on avidin beads. 220,000 tested, 0.38% active. compound fluorescence 488/530 nm, flow cytometry; stronger effect = higher value. fluorescence (KMESF) at 10 µM; in the data active means fluorescence above about 47
RGS4-Gao reg – modulates binding of RGS4 to human Galphao; P09471; Multiplexed bead flow cytometry; actives lie on both sides; binding response (% of control), % at 10 µM; 220,000 tested, 0.33% active; AID 1415; in the data active means binding response below about 49% or above about 150%; inactive means in between;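 further: fluorescent Galphao activated with aluminum fluoride binding bead-coupled RGS4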
RGS16-Gao – regulators of human RGS16-Galphao interaction; O15492+P09471; bead-based flow cytometry RGS16-Galphao binding, fluorescence; actives lie on both sides; binding response (% of control), % at 10 µM; 220,000 tested, 0.38% active; AID 1441;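 further: Galphao activated by GDP with aluminum fluoride before binding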
Target sequence (O15492 whole entry, looked up): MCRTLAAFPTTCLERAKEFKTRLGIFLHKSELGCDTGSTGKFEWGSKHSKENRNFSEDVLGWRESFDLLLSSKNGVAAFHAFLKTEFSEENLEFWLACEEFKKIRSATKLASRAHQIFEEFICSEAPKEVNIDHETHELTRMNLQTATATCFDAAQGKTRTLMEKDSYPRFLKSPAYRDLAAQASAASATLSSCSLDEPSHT
Target sequence (P09471 whole entry, looked up): as the sequence (P09471 whole entry, looked up) above
RGS7-Gao – human RGS7-Galphao interaction regulation; AID 1439; binding response (% of control), % at 10 µM; P09471; 220,000 tested, 0.35% active; Multiplexed bead flow cytometry, RGS7-Galphao binding; actives lie on both sides; in the data active means binding response below about 49% or above about 150%; inconclusive means no clear call, values can overlap the other calls; inactive means in between;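 further: fluorescent Galphao held in activated GDP-AlF4 state binding bead-coupled RGS7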
RGS-Gao – RGS4-Galphao interaction regulator (human) | RGS4–Galpha-o binding response, % at 10 µM | shares compounds with RGS16-Gao | 1,600 tested, 99% active | AID 1504 | multiplexed bead flow cytometry, RGS–Galpha-o binding;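 further: fluorescently labeled Galpha-o bound to GDP with aluminium fluoride binding biotinylated RGS beads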
Avidin counter – interferes with biotinylated probe binding to avidin beads. 1,700 tested, under 10 active. shares compounds with RGS16-Gao. streptavidin beads, fluorescein-biotin binding, flow cytometry. inhibition, % at 10 µM;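 active means inhibition above 50%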;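 further: median green fluorescence of gated singlet beads compared with DMSO control wells; 0% = DMSO wells and 100% = complete loss of bead fluorescence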
RGS8-Gao confirm – confirmation of regulators of human RGS8-Galphao interaction | shares compounds with RGS16-Gao | bead-based flow cytometry RGS8-Galphao binding, fluorescence; actives lie on both sides | binding response (% of control), % at 10 µM | 1,700 tested, 3% active | AID 1836; in the data active means binding response below about 72% or above about 130%; inactive means in between;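 further: Galphao activated as GDP AlF4 complex before binding bead RGS8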
RGS7-Gao single – RGS7-Galphao interaction regulation, single point confirmation; shares compounds with RGS16-Gao; bead-based flow cytometry RGS7-Galphao binding; actives lie on both sides; response (percent of control binding), % at 10 µM; 1,700 tested, 7.8% active; AID 1837; in the data active means response below about 75% or above about 130%; inactive means in between;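 further: fluorescent Galphao activated with GDP and aluminum fluoride binding bead-coupled RGS7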
RGS16-Gao conf – confirmation of regulators of human RGS16-Galphao interaction | shares compounds with RGS16-Gao | bead-based flow cytometry, RGS16-Galphao binding; actives lie on both sides | response (% of control binding), % at 10 µM | 1,700 tested, 4% active | AID 1838; in the data active means response below about 74% or above about 130%; inactive means in between;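 further: Galphao activated as the GDP aluminium fluoride complex binding bead-coupled RGS16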
RGS4-Gao confirm – RGS4-Galphao interaction regulation, single point confirmation | shares compounds with RGS16-Gao | RGS4-Galphao binding, multiplexed bead flow cytometry; actives lie on both sides | binding response (% of control), % at 10 µM | 1,700 tested, 4% active | AID 1840; in the data active means binding response below about 74% or above about 130%; inactive means in between
RGS19-Gao conf – RGS19-Galphao interaction regulation, single point confirmation; shares compounds with RGS16-Gao; bead-based flow cytometry RGS19-Galphao binding; actives lie on both sides; response (percent of control binding), % at 10 µM; 1,700 tested, 5% active; in the data active means response below about 50% or above about 160%; inactive means in between;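 further: 100% = no compound control and 0% = blank background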
Starred values were filed as active, the others as inactive; i = inactive; ? = inconclusive; . = no result given; [ ] = another dose, or the depositor's remark. Unless noted, how the calls were made is not given here.

SMILES | GSH bead fluor | RGS8-Gao | Avidin bead fluor | RGS4-Gao reg | RGS16-Gao | RGS7-Gao | Avidin counter | RGS8-Gao confirm | RGS7-Gao single | RGS16-Gao conf | RGS4-Gao confirm | RGS19-Gao conf | others
NC(=O)CCC(NS(=O)(=O)c1ccc(Cl)cc1)C(=O)NCc1ccc(Cl)cc1 (stereo not given) | 6 | 70 | 6 | 90 | 6.5* | 85 | 0 | 111 | 112 | 114 | 109 | 133 | RGS-Gao=90*
CC(C)c1cc(C(=O)OCC(=O)NC(=O)NCc2ccco2)c(O)c(C(C)C)c1 | 9 | 101 | 9 | 103 | 105 | ? | . | . | . | . | . | .
COc1ccc(CCNC(=O)c2cnn(-c3ccc(C)c(C)c3)c2NC(=O)c2ccco2)cc1OC | 45 | . | . | . | . | . | -2 | 102 | 101 | 102 | 102 | 103
CCO/C(C)=C1/SC(=S)NC1=O | . | 103 | 9 | 100 | 104 | ? | . | . | . | . | . | .
O=C(Cc1noc2ccccc12)Nc1ccc2ccccc2c1 | 22 | 70 | 4 | 91 | 25* | 89 | 0 | 94 | 88 | 89 | 91 | 99 | RGS-Gao=91*
COc1ccc(CNCCC(c2ccc(OC(C)C)cc2)C(C)C)cc1OC (stereo not given) | 5 | 142*[activator] | 10 | 117 | 229 | 120 | 3 | 103 | 99 | 103 | 98 | 97 | RGS-Gao=117*
COc1ccc(-c2csc(C3=C(O)CN(C(C)C)C3=N)n2)cc1OC | 8 | 100 | 14 | 103 | 102 | ? | . | . | . | . | . | .
CCOC(=O)Cc1csc(NC(=O)c2cc3c(s2)CCCC3)n1 | 15 | 101 | 10 | 105 | 101 | 112 | . | . | . | . | . | .
COC(=O)C(C)NC(=O)C(C)NC(=O)OCc1ccccc1 (stereo not given) | 15 | . | . | . | . | . | -1 | 91 | 87 | 91 | 94 | 87
N/C(=N\OC(=O)c1ccco1)c1ccc(Cl)cc1 | 11 | 101 | 63* | 109 | 102 | 164*[activator] | 0 | 103 | 104 | 102 | 101 | 103 | RGS-Gao=109*
CN(C)c1ccc(/C=C2/NC(=O)NC2=O)cc1 | 17 | 145*[activator] | 113* | 549*[activator] | i | 354*[activator] | 1 | 102 | 103 | 105 | 102 | 104
CC1CCCC(C)N1c1nnc(N)s1 (stereo not given) | 12 | 57* | 2 | 53 | 20* | 55 | 0 | 102 | 102 | 103 | 104 | 104 | RGS-Gao=53*
CCn1c(C)cc(/C=C2\SC(=O)N(CC(=O)Nc3ccc(C)c(C)c3)C2=O)c1C | 14 | 6.0* | -2 | -95* | -95* | -28* | -1 | 100 | 92 | 97 | 98 | 96
CCC(OC(=O)C1=Cc2ccccc2OC1)C(=O)NC1CCCC1 (stereo not given) | 18 | . | . | . | . | . | 0 | 101 | 104 | 102 | 101 | 101
O=C(COC(=O)c1ccco1)NCc1ccc2c(c1)OCO2 | . | 41* | 2 | 34* | 30 | ? | 0 | 112 | 115 | 110 | 112 | 98
Cc1noc(C)c1COc1ccc(C(=O)OCC(=O)NCCN2C(=O)CSC2=O)cc1 | 10 | 100 | 9 | 103 | 100 | ? | . | . | . | . | . | .
CC1CCN(CC(CS(=O)(=O)c2ccc([N+](=O)[O-])cc2)N2CCC(C)CC2)CC1 (stereo not given) | . | 98 | 10 | 95 | 94 | ? | . | . | . | . | . | .
O=C(c1ccco1)N1N=C2CCCCCC2C1(O)C(F)(F)F (stereo not given) | 13 | 103 | . | 103 | 105 | 107 | . | . | . | . | . | .
COc1cccc(CC(=O)Nc2ccc(S(=O)(=O)Nc3nc(C)cc(C)n3)cc2)c1 | 19 | 104 | 5 | 105 | 99 | 101 | . | . | . | . | . | .
CCc1ccc(C(=O)c2cnc3ccc(OC)cc3c2N2CCN(CC)CC2)cc1 | 14 | 104 | 15 | 106 | 104 | 103 | . | . | . | . | . | .
O=C(O)CCCC(=O)N1CCC(C(O)(c2ccccc2)c2ccccc2)CC1 | 18 | 93 | 8 | 102 | 107 | 95 | -1 | 103 | 96 | 100 | 99 | 101
Cc1ccc(C2CC(c3ccccc3)=NN2C(=S)Nc2ccccc2)o1 (stereo not given) | 11 | 11* | -1 | -31* | -20* | -7.6* | 1 | 94 | 100 | 98 | 98 | 97
COc1ccc(S(=O)(=O)N2CCN(CCC(=O)Nc3ccccc3F)CC2)cc1 | 34 | . | . | . | . | . | 2 | 99 | 95 | 97 | 98 | 106
CCSC(C)CC1CC(=O)CC(=O)C1 (stereo not given) | 41 | . | . | . | . | . | 3 | 96 | 101 | 98 | 100 | 88
Cc1cc(NC(=O)CSc2ccc3ccccc3c2)no1 | 29 | . | . | . | . | . | -1 | 99 | 98 | 96 | 97 | 104
SMILES | GSH bead fluor | RGS8-Gao | Avidin bead fluor | RGS4-Gao reg | RGS16-Gao | RGS7-Gao | Avidin counter | RGS8-Gao confirm | RGS7-Gao single | RGS16-Gao conf | RGS4-Gao confirm | RGS19-Gao conf | others
CCCCOc1ccc(-c2nc(=S)[nH][nH]2)cc1 | 39 | . | 4 | 93 | 92 | 99 | 0 | 91 | 104 | 93 | 101 | 98
CC(C)n1c(NCCO)nc2ccccc21 | 13 | 57* | 7 | 49* | 49 | 37* | 3 | 104 | 96 | 100 | 100 | 98
Cc1cc(C)c(-c2cc(NC(=O)CSc3n[nH]c(N)n3)n(-c3ccccc3)n2)cc1C | 33 | 6.7* | -5 | -44* | -38* | -16* | 0 | 100 | 106 | 102 | 103 | 106
O=C1N/C(=N\c2ccccn2)SC1Cc1ccccc1Cl (stereo not given) | . | 91 | 5 | 87 | 86 | ? | . | . | . | . | . | .
CCOc1ccc(OCC)c(NC(=O)C2CCN(c3ncccn3)CC2)c1 | 33 | 100 | 15 | 100 | 104 | 101 | . | . | . | . | . | .
O=C1C(=O)c2ccc(-c3ccccc3)cc2-c2ccccc21 | 38 | 134 | 5 | 116 | 259*[activator] | 112 | -1 | 94 | 96 | 92 | 94 | 62 | RGS-Gao=116*
C/C(=N\NC(=S)NC1CCCCC1)c1cccc(C(F)(F)F)c1 | . | 112 | 8 | 106 | 112 | ? | . | . | . | . | . | .
COc1ccc(C(CCNCc2ccc(OC(C)C)cc2)C(C)C)cc1 (stereo not given) | . | 8.9* | -2 | -9.6* | -5.3* | ? | 0 | 102 | 90 | 94 | 94 | 77
Cc1ccc2[nH]c3c(c2c1)CC/C(=C/c1ccccc1)C3=O | 13 | 96 | 194* | 113 | 129 | 214*[activator] | 4 | 94 | 94 | 93 | 97 | 97 | RGS-Gao=113*
